Several values for one entry are separate records, joined by “and”; a condition that tells them apart may be missing. Equal values may be shown once. About 83,000 compounds went through this panel and 20% of them were active in at least one assay; those are over-represented in the sample as a whole.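 Note: values are percent growth. 100 is the growth of untreated cells, values between 100 and 0 indicate rising inhibition; between -100 and 0 indicates cell death.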 A number with no mark means an inactive call. Activity calls are given as the source filed them. Rule for the calls: active = growth percent below 10; inactive = the rest.

For one experiment, the system named is SW-620 colon. The experiment can be described thus: NCI-60 one-dose screen, 48 h (100 = growth as untreated, 0 = no growth, -100 = all killed). The conditions noted are these: 10 µM unless noted.
As to `O=C(Nc1ccc(F)cc1)c1cc2cc(Nc3nc(-c4ccccc4)nc4ccccc34)ccc2oc1=O`, the growth is 107%.
As for `COC(=O)c1c2c(c(C)[n+]([O-])c1C)C(=O)C(NCCN1CCOCC1)=CC2=O`, the growth was 64.3%.
The same measure, in the same setting: the figure for `COc1c(O)c(O)cc2c3c(oc12)CC(c1ccc2c(c1)OCO2)CC3=O` (stereo unspecified) is 38.7%; for `O=C1CCCCN1CCCCC#Cc1cccc(C#Cc2cccnc2)c1` it is 101%.
On the same count and under the same terms, next, `Cc1ccc(-c2nc3nc(-c4ccc(Cl)cc4)nc(N4CCCNCC4)c3o2)cc1`: -81.9% (active); `CC(=O)c1c(C)nc2ccccc2c1/C=C/c1cccc(C)c1`: 29.4%; `CCOC(=O)C(=CCC(C)C)C(=O)OCC`: 105%.
Same read-out and setting: the figure for `BrC1=C(Br)C(Br)(Br)C(Br)=C1Br` is 80.1%; for `COc1ccc(-c2csc(NC(=O)CN3CCN(CCO)CC3)n2)cc1NS(=O)(=O)c1cccc2c(N(C)C)cccc12` it is 84.1%.
In the case of `Cc1nnc(NS(=O)(=O)c2ccc(N=Nc3ccc(N)nc3N)cc2)s1`, the growth is 108% and 106%.
For the compound `CCCCCCCCCCCCCCCCCCn1cc(COc2ccc(C=O)cc2)nn1`, the growth is 104%.
Same read-out and setting: the figure for `C=C(C)[C@@H]1CC[C@]2(C(=O)O)CC[C@]3(C)[C@H](CC[C@@H]4[C@@]5(C)CCC(N)C(C)(C)[C@@H]5CC[C@]43C)[C@@H]12` (stereo partly specified) is 16.3%; for `Cc1ccc(-c2nc3nc(-c4ccc(Br)cc4)nc(N4CCCNCC4)c3o2)cc1` it is -72.4% (active); for `O=C(Nc1ncc(Cc2cccc(C(F)(F)F)c2)s1)c1ccc2c(c1)OCCO2` it is 37%.
With `COCCn1cc(-c2nc(-c3cn(CCOC)c4ncccc34)cs2)c2ccccc21`, the growth was 115%.
Still for that read-out and setting: next, `O=C(N=Nc1c(O)[nH]c2ccccc12)Nc1ccccc1Cl`: 85.2%; `CC1(C)C(N)=Nc2cc(OCCCN3Cc4ccc(OCCc5cn(CC(=O)N6CCC(CCN7CCCC7)CC6)nn5)cc4C3)c(OCC3CC3)cc21`: 109%.
For `COc1ccc(CN2CCc3c(Cl)nc(N)nc3C2=O)c(OC)c1`, the growth was -46.8% [100 µM] (active).
The same measure, in the same setting: the figure for `C=C(CNCCO)[C@@H]1CC[C@]2(CO)CC[C@]3(C)[C@H](CC[C@@H]4[C@@]5(C)CCC(NCCc6ccc(O)cc6)C(C)(C)[C@@H]5CC[C@]43C)[C@@H]12` (stereo partly specified) is -75.1% (active); for `COc1ccc2nc3cc(Cl)ccc3c(NCCCNCCC(C)O)c2c1` (stereo unspecified) it is -22.2% (active).
With `Clc1ccc(CNc2ccc3nc(CCC4CCCCC4)[nH]c3c2)cc1`, the growth was 26.2%.
Regarding `Nc1n[nH]c2cccc(C#Cc3cccc(NC(=O)c4ccc(N5CCOCC5)c(C(F)(F)F)c4)c3)c12`, the growth was 21.5%.
`ON=C1CCCCCCCC1`: the growth is 108% and 105%.
Regarding `Cc1ccc(C(=O)Nc2ccc(CN3CCN(C)CC3)c(C(F)(F)F)c2)cc1C#Cc1cnc(N)cc1C#N`, the growth is -81.2% (active).
Same read-out and setting: the figure for `COc1nc(=O)n(C2C=CC(=O)O2)cc1F` (stereo unspecified) is 46.3%.
With `OB(O)c1ccsc1-c1nc2ccc3[nH]ncc3c2c2c1CCCC2`, the growth was 22.7%.
Still for that read-out and setting: next, `Cc1ccc(NC(=O)c2sc3nc(C)c(C(=O)c4ccccc4)cc3c2N)cc1`: 90.8%.
On to `O=C1C(c2c[nH]c3ccccc23)=C(c2coc3cc(Br)ccc23)C(=O)N1O`, for which the growth is 102%.
The same measure, in the same setting: the figure for `O=C1Nc2ccccc2/C1=C/c1cccn1CCCCCn1c2ccccc2c(=O)c2ccccc21` is 100%.
On the same count and under the same terms, the figure for `O=C(/C=C/c1ccc(Cl)s1)c1ccc(Cl)s1` is 99.7% and 95.2%.
As to `NC(N)=NC(N)=NCCCc1ccco1`, the growth is 94.5%.
Still for that read-out and setting: the figure for `Cc1nc2sc(C(=O)Nc3cccc(Cl)c3C)c(N)c2cc1C(O)c1ccccc1` (stereo unspecified) is 24.1%; for `COc1cc2ncnc(Nc3ccc(F)c(Cl)c3)c2cc1OCC(=O)N1CCCCC1` it is 104%.
Still for that read-out and setting: the figure for `S=c1nc(CS)[nH]c2ccccc12` is 98.5%; for `O=C1/C(=C/c2cn(-c3ccccc3)nc2-c2ccccc2)SC(=S)N1c1ccccc1` it is 99.8%.
Still for that read-out and setting: the figure for `O=C(c1ccc(Nc2nccc(NCCCNc3ccnc4cc(Cl)ccc34)n2)cc1)N1CCCCC1` is 26.3%.
As to `O=C1/C(=C/c2cn(-c3ccccc3)nc2-c2ccccc2)SC(=S)N1c1ccc(Cl)cc1`, the growth was 84.4%.
Take `COc1cc(/C=C2\C(=O)N(CCCCn3c4ccccc4c(=O)c4ccccc43)c3ccccc32)cc(OC)c1O`: the growth was 47.4%.

For a further experiment, the system named is MCF7 breast. The experiment is described as above. The conditions noted are these: 10 µM unless noted.
As for `O=C(Nc1ccc(F)cc1)c1cc2cc(Nc3nc(-c4ccccc4)nc4ccccc34)ccc2oc1=O`, the growth was 97.9%.
`COC(=O)c1c2c(c(C)[n+]([O-])c1C)C(=O)C(NCCN1CCOCC1)=CC2=O`: the growth was 55.9%.
`COc1c(O)c(O)cc2c3c(oc12)CC(c1ccc2c(c1)OCO2)CC3=O` (stereo unspecified): the growth was 35.5%.
Still for that read-out and setting: next, `O=C1CCCCN1CCCCC#Cc1cccc(C#Cc2cccnc2)c1`: 101%; `Cc1ccc(-c2nc3nc(-c4ccc(Cl)cc4)nc(N4CCCNCC4)c3o2)cc1`: -79.4% (active).
Still for that read-out and setting: next, `CC(=O)c1c(C)nc2ccccc2c1/C=C/c1cccc(C)c1`: 24.2%; `CCOC(=O)C(=CCC(C)C)C(=O)OCC`: 99.5%.
As to `BrC1=C(Br)C(Br)(Br)C(Br)=C1Br`, the growth is 50%.
With `COc1ccc(-c2csc(NC(=O)CN3CCN(CCO)CC3)n2)cc1NS(=O)(=O)c1cccc2c(N(C)C)cccc12`, the growth was 59.6%.
For `Cc1nnc(NS(=O)(=O)c2ccc(N=Nc3ccc(N)nc3N)cc2)s1`, the growth was 105% and 106%.
Still for that read-out and setting: the figure for `CCCCCCCCCCCCCCCCCCn1cc(COc2ccc(C=O)cc2)nn1` is 92.8%.
Same read-out and setting: next, `C=C(C)[C@@H]1CC[C@]2(C(=O)O)CC[C@]3(C)[C@H](CC[C@@H]4[C@@]5(C)CCC(N)C(C)(C)[C@@H]5CC[C@]43C)[C@@H]12` (stereo partly specified): 2.48% (active); `Cc1ccc(-c2nc3nc(-c4ccc(Br)cc4)nc(N4CCCNCC4)c3o2)cc1`: -75.8% (active); `O=C(Nc1ncc(Cc2cccc(C(F)(F)F)c2)s1)c1ccc2c(c1)OCCO2`: 13.9%.
On the same count and under the same terms, the figure for `COCCn1cc(-c2nc(-c3cn(CCOC)c4ncccc34)cs2)c2ccccc21` is 10.5%.
In the case of `O=C(N=Nc1c(O)[nH]c2ccccc12)Nc1ccccc1Cl`, the growth is 19.8%.
The same measure, in the same setting: the figure for `CC1(C)C(N)=Nc2cc(OCCCN3Cc4ccc(OCCc5cn(CC(=O)N6CCC(CCN7CCCC7)CC6)nn5)cc4C3)c(OCC3CC3)cc21` is 89.3%; for `COc1ccc(CN2CCc3c(Cl)nc(N)nc3C2=O)c(OC)c1` it is 6.65% [100 µM] (active); for `C=C(CNCCO)[C@@H]1CC[C@]2(CO)CC[C@]3(C)[C@H](CC[C@@H]4[C@@]5(C)CCC(NCCc6ccc(O)cc6)C(C)(C)[C@@H]5CC[C@]43C)[C@@H]12` (stereo partly specified) it is -73.4% (active).
Still for that read-out and setting: next, `COc1ccc2nc3cc(Cl)ccc3c(NCCCNCCC(C)O)c2c1` (stereo unspecified): -0.546% (active); `Clc1ccc(CNc2ccc3nc(CCC4CCCCC4)[nH]c3c2)cc1`: 37.9%.
On the same count and under the same terms, the figure for `Nc1n[nH]c2cccc(C#Cc3cccc(NC(=O)c4ccc(N5CCOCC5)c(C(F)(F)F)c4)c3)c12` is 25.6%; for `ON=C1CCCCCCCC1` it is 98.9% and 91.3%.
As to `Cc1ccc(C(=O)Nc2ccc(CN3CCN(C)CC3)c(C(F)(F)F)c2)cc1C#Cc1cnc(N)cc1C#N`, the growth is -75.5% (active).
The same measure, in the same setting: next, `COc1nc(=O)n(C2C=CC(=O)O2)cc1F` (stereo unspecified): 31.9%; `OB(O)c1ccsc1-c1nc2ccc3[nH]ncc3c2c2c1CCCC2`: 49.3%; `Cc1ccc(NC(=O)c2sc3nc(C)c(C(=O)c4ccccc4)cc3c2N)cc1`: 70.9%.
On the same count and under the same terms, next, `O=C1C(c2c[nH]c3ccccc23)=C(c2coc3cc(Br)ccc23)C(=O)N1O`: 80.6%; `O=C1Nc2ccccc2/C1=C/c1cccn1CCCCCn1c2ccccc2c(=O)c2ccccc21`: 1.17% (active).
On the same count and under the same terms, the figure for `O=C(/C=C/c1ccc(Cl)s1)c1ccc(Cl)s1` is 59.3% and 60.5%; for `NC(N)=NC(N)=NCCCc1ccco1` it is 106%; for `Cc1nc2sc(C(=O)Nc3cccc(Cl)c3C)c(N)c2cc1C(O)c1ccccc1` (stereo unspecified) it is 16.2%.
`COc1cc2ncnc(Nc3ccc(F)c(Cl)c3)c2cc1OCC(=O)N1CCCCC1`: the growth is 82.6%.
Still for that read-out and setting: next, `S=c1nc(CS)[nH]c2ccccc12`: 79.6%.
On the same count and under the same terms, next, `O=C1/C(=C/c2cn(-c3ccccc3)nc2-c2ccccc2)SC(=S)N1c1ccccc1`: 93.8%; `O=C(c1ccc(Nc2nccc(NCCCNc3ccnc4cc(Cl)ccc34)n2)cc1)N1CCCCC1`: 23.1%.
With `O=C1/C(=C/c2cn(-c3ccccc3)nc2-c2ccccc2)SC(=S)N1c1ccc(Cl)cc1`, the growth was 82.2%.
Same read-out and setting: next, `COc1cc(/C=C2\C(=O)N(CCCCn3c4ccccc4c(=O)c4ccccc43)c3ccccc32)cc(OC)c1O`: 22.8%.

(Values after PubChem BioAssay (NCI).)
